Compound activity: PubChem, National Center for Advancing Translational Sciences (NCATS)
HP1b chromo inh: HTS for Inhibitors of HP1-beta Chromodomain Interactions with Methylated Histone Tails. Potency, µM (doses to about 114 µM), for the others: at the highest dose activity change, negative = inhibition, actives largely listed as inhibitors. AlphaScreen HP1-beta / biotin-H3K9me3 peptide binding. 0.56% of 390,000 active; further: nearly all actives have a fitted effect of over 70% in size
Target sequence (P83916 whole entry, looked up): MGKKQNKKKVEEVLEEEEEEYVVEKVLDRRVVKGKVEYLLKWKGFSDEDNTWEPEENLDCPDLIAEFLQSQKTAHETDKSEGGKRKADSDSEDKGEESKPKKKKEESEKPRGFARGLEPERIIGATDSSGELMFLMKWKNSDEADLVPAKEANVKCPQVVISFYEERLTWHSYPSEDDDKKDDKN
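HP1-beta protein (50 nM final) preincubated 30 min at room temperature with biotinylated H3(1-18)K9me3 peptide (50 nM) in PBS pH 7.4, 0.01% Tween-20, then compound added for 30 min. AlphaScreen streptavidin donor/nickel chelate acceptor beads (10 ug/mL final), 30 min dark, luminescence read.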
BAZ2B block: qHTS Assay for Inhibitors of BAZ2B; Bromodomain adjacent to zinc finger domain protein 2B (Homo sapiens), Q9UIF8; AlphaScreen BAZ2B-H3K14Ac peptide displacement; Potency, µM (titrated, usually from 114 µM), for inactives: at the highest dose activity change, negative = inhibition, most hits filed as inhibitors; 4.4% of 360,000 active; AID 504333, 2011; further: on the % scale 0 is the no-effect control and ±100 the full control effect; nearly all actives have a fitted effect of over 60% in size
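Compounds, titrated to a top concentration of 110 uM, were incubated 30 min at room temperature with preformed BAZ2B/acetyl-K14 H3 peptide complex (50 nM each). Proximity signal was measured by AlphaScreen after 20 min with beads.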
G9a block: qHTS Assay for Inhibitors of Histone Lysine Methyltransferase G9a; 8.8% of 350,000 active; G9a H3K9 monomethylation, AlphaScreen, 2 h; Histone-lysine N-methyltransferase EHMT2 (Homo sapiens), Q96KQ7; Potency, µM (series often up to 102 µM), inactives show at the top dose activity, negative = inhibition, actives largely listed as inhibitors; further: on the % scale 0 is the no-effect control and ±100 the full control effect; nearly all actives have a fitted effect of over 75% in size
Target sequence (Q96KQ7 913-1193 limits assumed): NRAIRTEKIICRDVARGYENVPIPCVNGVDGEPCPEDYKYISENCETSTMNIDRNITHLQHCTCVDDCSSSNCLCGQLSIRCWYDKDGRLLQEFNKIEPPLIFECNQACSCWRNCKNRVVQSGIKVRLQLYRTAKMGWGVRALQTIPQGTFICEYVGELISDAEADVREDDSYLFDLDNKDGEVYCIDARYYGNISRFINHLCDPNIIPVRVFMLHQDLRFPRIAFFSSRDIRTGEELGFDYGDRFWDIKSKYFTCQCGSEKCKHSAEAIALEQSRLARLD
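Readings reflect AlphaScreen signal from monomethyl-H3K9 antibody detection. HMT at 20 nM; substrate b-H3K9 500 nM; cofactor SAM 20 uM; 2 h RT reaction; compounds tested as titrations in qHTS with 15 min preincubation.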
JMJD2A Tudor: qHTS Assay for Inhibitors of JMJD2A-Tudor Domain; 4.4% of 390,000 active; AlphaScreen JMJD2A-Tudor / H3K4me3 peptide binding; Lysine-specific demethylase 4A (Homo sapiens), O75164; Potency, µM (titrated, usually from 114 µM), for inactives: at the top dose activity change, negative = inhibition, actives largely listed as inhibitors; AID 504339, 2011; further: on the % scale 0 is the no-effect control and ±100 the full control effect; nearly all actives have a fitted effect of over 50% in size
PLK1 PBD inh: qHTS for Inhibitors of PLK1-PDB (polo-like kinase 1 - polo-box domain): Primary Screen | 2.8% of 360,000 active | Serine/threonine-protein kinase PLK1 (Homo sapiens), P53350 | Plk1 PBD binding of FITC phosphopeptide, fluorescence polarization | Potency, µM, for inactives: max response, negative = inhibition, actives largely listed as inhibitors; further: series mostly up to about 57 µM; on the % scale 0 is the no-effect control and ±100 the full control effect; nearly all actives have a fitted effect of over 65% in size
ALOX12 inh: Primary qHTS assay for inhibitors of human arachidonate 12S-lipoxygenase (ALOX12): Round 2; purified 12hLO, xylenol orange hydroperoxide absorbance; AID 1671190, 2021; 1.1% of 580,000 active; Potency, µM (doses to about 108 µM), inactives show at the top dose activity change, negative = inhibition, actives largely listed as inhibitors; further: on the % scale 0 is the no-effect control and ±100 the full control effect
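Hydroperoxide product was detected by ferrous iron/xylenol orange as the 573 to 405 nm absorbance ratio. Arachidonic acid at 40 uM (final) was turned over for 30 min at room temperature by 150 nM human 12hLO, pH 7.0 Hepes buffer, after 15 min compound preincubation.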
Numbers without * were called inactive; ? = inconclusive; . = not tested or not shown; [ ] = another dose, or the depositor's remark. This is a sample that favours compounds with a hit; in the whole collection about 9% have one here. The call rests on the fitted dose curve; in most records, active means well fitted curve in the direction sought with a large enough effect; inconclusive means small, poorly fitted or top-dose-only effect, or another doubt; inactive means no such curve, though single readings can be large; an effect the other way counts as inactive or inconclusive. Potency means the concentration at half of the fitted maximal effect.

SMILES	HP1b chromo inh	BAZ2B block	G9a block	JMJD2A Tudor	PLK1 PBD inh	ALOX12 inh
COc1ccc(OC)c(NC(=O)Cn2c(N3CCc4ccccc4C3)nc(C)cc2=O)c1	.	.	.	.	.	-13%
Cc1ccccc1Nc1nc(N)nc(COC(=O)c2nn(C)c(=O)c3ccccc23)n1	.	.	.	.	4%	4%
CC(C)(C)C(=O)NC(n1cnc2c(N3CCOCC3)ncnc21)C(Cl)(Cl)Cl (configuration not stated)	16%	-9%	.	-12%	-3%	11%
O=c1[nH]c(Cc2ccc(F)cc2)nc2scc(-c3ccc(F)cc3)c12	?	3%	3.5µM*	?	6µM*	?
CCCN(CC(=O)Nc1ccccc1OC)C(=O)c1cc(-c2cccs2)nn1-c1ccccc1	29%	-3%	45µM*	-15%	1%	?
CCC(=O)Nc1cccc2c1C(=O)N(C)C2=O	58%	-8%	?	-7%	-11%	-8%
O=C(c1csc(Nc2ccccc2Cl)n1)N1CCCC1	21%	3%	?	-14%	-19%	-15%
O=C(CC1C(=O)NCCN1Cc1ccccc1C(F)(F)F)NCCN1CCCCC1=O (configuration not stated)	60%	-9%	40µM*	18%	2%	5%
Cc1cccc(-c2nnc(SCC#N)n2-c2ccccc2)c1	63%	4%	?	1%	-10%	29%
CCSc1ccccc1C(=O)NCc1cccnc1	21%	-12%	8.9µM*	-16%	-9%	?
CCC(CC)c1nnc(NC(=O)C2CC(=O)N(c3ccc4c(c3)OCCO4)C2)s1 (configuration not stated)	13%	?	4%[59 µM]	-18%	-1%	27%
CCCCNC(=O)c1sc2ncnc(N3CCc4ccccc4C3)c2c1C	2%	6%	18%[59 µM]	-17%	27µM*	-12%
COc1ccc(C2Nc3cccc4cccc(c34)N2)cc1	?	40µM*	35µM*	?	30µM*	?
CCOc1ccc(N2C(=O)CC(SCCN)C2=O)cc1 (configuration not stated)	23%	-32%	18µM*	-29%	-7%	0%
Cc1sc2nc(CN3CCOCC3)[nH]c(=S)c2c1C	8%	-34%	40µM*	-27%	-19%	?
COc1ccc(CNC(=O)N2CCCCC2c2nc(-c3cnccn3)n[nH]2)cc1 (configuration not stated)	.	.	.	.	.	12%
O=C(COc1ncnc2ccccc12)N1CCOCC1	23%	-4%	-8%[59 µM]	-6%	-2%	11%
COc1ccc(Br)cc1/C=N/n1c(COc2ccccc2)n[nH]c1=S	12%	1%	45µM*	-9%	-26%	3%
O=C(N/N=C/c1ccccc1O)c1ccncc1	25%	35µM*	33%[59 µM]	50µM*	-7%	-6%
COC(=O)Sc1nc(N2CCOCC2)c2c(c1C#N)CC(C)(C)OC2	63%	10%	7.9µM*	?	-15%	0%
CCc1ccc(C(=O)/C=C/c2ccc([N+](=O)[O-])cc2)cc1	.	.	.	.	.	-25%
COc1ccc(Nc2nc3c(C)cccn3c(=O)c2C=O)cc1	20%	2%	73%	-1%	-1%	-28%
CC1(C)CC(C)(O)N(Cc2ccccc2)C(=S)N1 (configuration not stated)	-21%	6%	34%[59 µM]	-2%[57.1 µM]	?	-20%
